Reference: PubChem BioAssay
Records with an inconclusive call do not appear. The source made the active and inactive calls.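 Rule for the calls, unless noted: active = inhibition above 54%, about 3 SD of non-fluorescent compounds; inactive = the rest.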

Experiments:
[1] = rapamycin-like changes in RPL19A-GFP expression – cell-based, S. cerevisiae, multiplex flow cytometry, primary screen (AID 1862; in the data active = percent of DMSO control GFP below about 86%;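 note: lower values mimic rapamycin by blocking the RPL19A rise seen in DMSO cells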); conditions: S. cerevisiae RPL19A-GFP strain, flow cytometry fluorescence, 3 h; at 10 µM; stronger effect = lower value
[2] = TOR pathway GLN3 branch reporter MEP2-GFP changes – S. cerevisiae, multiplex flow cytometry, primary screen (AID 1867;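 active = GFP response, as percent of the DMSO control, above the screen-wide mean plus 3 SD, about 139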;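 note: median GFP channel fluorescence of barcode-gated MEP2-GFP cells measured by flow cytometry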); conditions: S. cerevisiae MEP2-GFP strain, 3 h, at 10 µM, stronger effect = higher value, 100% means same as DMSO wells
[3] = TOR pathway RTG branch CIT2 reporter changes – S. cerevisiae, GFP fusion, multiplex flow cytometry, primary screen (AID 1870;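 active = percent response above a set limit, the screen-wide mean plus 3 SD, cut at about 130% in these data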;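 note: barcoded CIT2-GFP strain pooled with four other GFP strains with rapamycin as positive control; median GFP fluorescence per well over plate mean of DMSO wells so 100% = DMSO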); conditions: S. cerevisiae CIT2-GFP expression, 3 h, at 10 µM, stronger effect = higher value
[4] = TOR pathway LAP4-GFP level changes – S. cerevisiae, multiplex flow cytometry, primary screen (AID 1873;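 active = GFP signal, as percent of the solvent control, above the screen mean plus 3 SD, about 149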); conditions: S. cerevisiae LAP4-GFP expression, 3 h, at 10 µM, stronger effect = higher value
[5] = yeast AGP1-GFP level changes, GLN3 branch – cell-based, multiplex flow cytometry, S. cerevisiae, primary screen (AID 1887;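 active = GFP signal above the screen-wide mean plus 3 SD, that is over about 124.5% of the solvent control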;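 note: AGP1-GFP fusion strain of S. cerevisiae within a five-strain barcoded multiplex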); conditions: 3 h, at 10 µM, stronger effect = higher value
[6] = reduced mouse 2C T cell binding to pMHC/ICAM-1 vesicles – MLPCN validation set, flow cytometry, LFA-1/ICAM-1 modulator project, pilot screen (AID 2523;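 active = response below a set limit, under 55% cells CD8-positive and vesicle-bound, and CD8 cells' 90th-percentile brightness under 279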;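 for vesicle binding response: mean PE anti-B7-1 fluorescence of CD8+ cells relative to row control; 100% = QL9-loaded vesicles with DMSO vehicle in the same plate row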); conditions: 2C mouse CD8+ T cells, at 7 µM, stronger effect = lower value; double positive events: measured here: CD8+/vesicle+ event percentage
[7] = molecular target: Integrin beta-1 (Homo sapiens) + Integrin alpha-4 (Homo sapiens) (UniProt P13612+P05556); assay: alpha4beta1 integrin LIBS antibody binding reduction – U937 cells, HUTS-21 mAb, flow cytometry, validation set, VLA-4 allosteric modulator project, pilot screen (AID 2674;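 active = inhibition above 50%, about 3 SD of the validation set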;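 note: antibody binding induced by the VLA-4 ligand LDV present at three times its Kd; 0% = LDV ligand with antibody and no compound and 100% = antibody without LDV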); conditions: HUTS-21 LIBS mAb binding, at 6.7 µM, stronger effect = higher value, binding induced by LDV ligand
[8] = calorie-restriction mimetic ROS inhibitors, yeast – validation compound set, pilot screen (AID 2706;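 active = superoxide response below 65% of plate, a cut near 3 SD across the whole screen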;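 note: yeast exposed to compound for one week at 30 degrees C before staining; 100% = mean of all compound wells on the same plate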); conditions: S. cerevisiae aging, superoxide DHE fluorescence; at 10 µM; stronger effect = lower value
[9] = molecular target: Beta-adrenergic receptor kinase 1 (Homo sapiens) (UniProt P25098); assay: GRK2 binders displacing RNA aptamer, biochemical, validation, human GRK2, bead flow cytometry (AID 488806;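 active = aptamer binding inhibition above 30%, about 3 SD of noise from non-fluorescent compounds; inactive = inhibition at or below 30%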); conditions: bead-bound GRK2, FAM-aptamer displacement, at 10 µM, stronger effect = higher value
[10] = molecular target: Beta-2 adrenergic receptor (Homo sapiens) (UniProt P07550); assay: agonist-induced loss of surface beta2AR – cell-based, FAP fluorogen, flow cytometry, validation set, pilot screen (AID 504459;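 active = percent response above 42, roughly 3 SD of non-fluorescent test compounds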;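 note: agonist-driven loss of surface beta2AR via internalization measured by FAP dye flow cytometry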); conditions: Am2.2-beta2AR cells, at 10 µM, stronger effect = higher value
[11] = molecular target: AP-2 complex subunit beta (Homo sapiens) (UniProt P63010); assay: beta-arrestin/AP2 interaction blockers – biochemical, validation set, GST-AP2 beads, flow cytometry, pilot screen (AID 504541); conditions: FITC arrestin peptide, at 10 µM, stronger effect = higher value, AP2 beta2 appendage fragment, R879A mutant;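 note: AP2 carries R879A mutation and is captured from E. coli lysate; bead-bound FITC arrestin peptide fluorescence measuring arrestin peptide binding to AP2; 0% = DMSO wells and 100% = excess unlabeled arrestin peptide control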
[12] = cytosolic pH regulators acting via V-ATPase – S. cerevisiae, pHLuorin, HTS validation (AID 504600; in the data active = response above about 15%;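 note: plate controls were DMSO for no effect and reference compound for full effect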); conditions: V-ATPase proton transport, at 10 µM, stronger effect = higher value
[13] = tested on: anti-desmoglein-3 scFv antibody binding to human DSG3; assay: blockers of pathogenic pemphigus antibody–desmoglein-3 binding – biochemical, validation compound set, bead-based, flow cytometry, pilot screen (AID 588368;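 active = binding below the plate cutoff, the plate median minus 3 SD, with a reading above zero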;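 note: signal is the median channel fluorescence of bead-bound GFP antibody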); conditions: Protein G beads, DSG3-Fc, scFv-GFP binding, at 10 µM, stronger effect = lower value
[14] = Nile Red efflux blockade in pump-expressing yeast – validation compound set, multiplex, phenotypic, pilot screen (AID 588506;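 active = efflux inhibition above 0.42, the validation set average plus 4 SD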;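 note: Nile Red retained in cells so higher fluorescence means more efflux inhibition; 0 = negative control wells and 1 = enniatin B 25 µM full block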); conditions: S. cerevisiae pump-expressing triplex, Nile Red efflux flow cytometry; at 10 µM; stronger effect = higher value; the pumps come from Candida albicans
[15] = molecular target: ATP-binding cassette sub-family B member 6 (Homo sapiens) (UniProt Q9NP58); assay: blockers of ABCB6-driven porphyrin uptake – K562-ABCB6 cells, flow cytometry, validation set, pilot screen (AID 588550;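 active = inhibition above the screen-wide mean plus 3 SD, about 51%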;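 note: 0% = DMSO wells and 100% = benzethonium chloride 70 µM positive control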); conditions: K562-ABCB6 porphyrin accumulation, 1 h, at 10 µM, stronger effect = higher value
[16] = AML differentiation inducers, ER-HoxA9 marrow cells – cell-based, GFP/MAC1 double positive, flow cytometry, validation set, primary screen (AID 588685;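 active = differentiation response of at least 50%, scaled between solvent and reference control, from cells with both markers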;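 note: compound exposure lasts four days before antibody staining and flow analysis; 0% = DMSO wells and 100% = 5 µM fulvestrant positive control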); conditions: stronger effect = higher value, normalized: vehicle 0, fulvestrant 100

Integrin beta-1 (Homo sapiens) + Integrin alpha-4 (Homo sapiens), sequence (P05556 whole entry, looked up): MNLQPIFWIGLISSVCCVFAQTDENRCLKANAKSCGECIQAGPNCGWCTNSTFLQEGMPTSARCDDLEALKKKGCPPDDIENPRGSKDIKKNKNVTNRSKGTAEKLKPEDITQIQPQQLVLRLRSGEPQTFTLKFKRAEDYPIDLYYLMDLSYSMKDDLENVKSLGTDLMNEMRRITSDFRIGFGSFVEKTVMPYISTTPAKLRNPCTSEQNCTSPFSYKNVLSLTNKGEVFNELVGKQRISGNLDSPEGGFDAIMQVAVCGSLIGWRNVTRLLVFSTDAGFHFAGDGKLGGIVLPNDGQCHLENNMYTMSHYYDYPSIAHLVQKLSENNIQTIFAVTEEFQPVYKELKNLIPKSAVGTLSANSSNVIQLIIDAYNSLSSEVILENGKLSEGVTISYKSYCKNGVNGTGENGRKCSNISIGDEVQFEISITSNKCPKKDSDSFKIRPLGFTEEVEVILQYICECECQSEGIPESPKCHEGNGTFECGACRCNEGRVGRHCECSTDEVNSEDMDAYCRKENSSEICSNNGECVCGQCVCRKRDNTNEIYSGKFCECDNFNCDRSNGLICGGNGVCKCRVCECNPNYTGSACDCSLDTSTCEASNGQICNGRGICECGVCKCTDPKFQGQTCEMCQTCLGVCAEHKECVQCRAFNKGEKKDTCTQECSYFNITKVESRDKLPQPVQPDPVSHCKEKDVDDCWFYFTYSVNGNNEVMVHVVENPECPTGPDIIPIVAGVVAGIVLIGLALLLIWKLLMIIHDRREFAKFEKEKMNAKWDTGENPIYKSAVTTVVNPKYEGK
Integrin beta-1 (Homo sapiens) + Integrin alpha-4 (Homo sapiens), sequence (P13612 whole entry, looked up): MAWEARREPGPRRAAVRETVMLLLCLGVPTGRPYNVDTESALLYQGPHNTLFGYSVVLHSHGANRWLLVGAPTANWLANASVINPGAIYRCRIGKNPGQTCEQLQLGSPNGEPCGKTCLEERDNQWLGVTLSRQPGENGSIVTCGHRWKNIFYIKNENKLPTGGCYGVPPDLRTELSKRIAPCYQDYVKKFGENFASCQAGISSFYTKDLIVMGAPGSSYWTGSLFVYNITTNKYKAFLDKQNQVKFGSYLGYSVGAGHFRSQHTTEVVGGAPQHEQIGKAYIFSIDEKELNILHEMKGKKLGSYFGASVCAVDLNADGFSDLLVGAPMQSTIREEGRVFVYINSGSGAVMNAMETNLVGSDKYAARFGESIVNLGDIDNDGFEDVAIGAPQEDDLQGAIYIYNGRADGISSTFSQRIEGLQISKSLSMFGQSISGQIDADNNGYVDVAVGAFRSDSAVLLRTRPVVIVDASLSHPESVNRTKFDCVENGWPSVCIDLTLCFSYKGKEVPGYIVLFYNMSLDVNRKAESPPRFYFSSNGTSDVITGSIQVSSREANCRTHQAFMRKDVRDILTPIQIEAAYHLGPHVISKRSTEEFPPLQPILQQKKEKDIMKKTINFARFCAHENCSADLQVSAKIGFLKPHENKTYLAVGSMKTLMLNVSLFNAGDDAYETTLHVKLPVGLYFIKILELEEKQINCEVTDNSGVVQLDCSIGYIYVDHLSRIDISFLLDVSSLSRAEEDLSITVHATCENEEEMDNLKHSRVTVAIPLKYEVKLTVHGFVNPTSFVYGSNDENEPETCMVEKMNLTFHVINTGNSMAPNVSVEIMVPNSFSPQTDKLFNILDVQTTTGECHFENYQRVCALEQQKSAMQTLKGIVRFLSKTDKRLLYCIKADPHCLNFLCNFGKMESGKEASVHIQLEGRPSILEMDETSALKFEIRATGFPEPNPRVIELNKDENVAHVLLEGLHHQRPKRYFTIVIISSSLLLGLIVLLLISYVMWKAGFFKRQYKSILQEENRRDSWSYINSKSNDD
ATP-binding cassette sub-family B member 6 (Homo sapiens), sequence (Q9NP58 whole entry, looked up): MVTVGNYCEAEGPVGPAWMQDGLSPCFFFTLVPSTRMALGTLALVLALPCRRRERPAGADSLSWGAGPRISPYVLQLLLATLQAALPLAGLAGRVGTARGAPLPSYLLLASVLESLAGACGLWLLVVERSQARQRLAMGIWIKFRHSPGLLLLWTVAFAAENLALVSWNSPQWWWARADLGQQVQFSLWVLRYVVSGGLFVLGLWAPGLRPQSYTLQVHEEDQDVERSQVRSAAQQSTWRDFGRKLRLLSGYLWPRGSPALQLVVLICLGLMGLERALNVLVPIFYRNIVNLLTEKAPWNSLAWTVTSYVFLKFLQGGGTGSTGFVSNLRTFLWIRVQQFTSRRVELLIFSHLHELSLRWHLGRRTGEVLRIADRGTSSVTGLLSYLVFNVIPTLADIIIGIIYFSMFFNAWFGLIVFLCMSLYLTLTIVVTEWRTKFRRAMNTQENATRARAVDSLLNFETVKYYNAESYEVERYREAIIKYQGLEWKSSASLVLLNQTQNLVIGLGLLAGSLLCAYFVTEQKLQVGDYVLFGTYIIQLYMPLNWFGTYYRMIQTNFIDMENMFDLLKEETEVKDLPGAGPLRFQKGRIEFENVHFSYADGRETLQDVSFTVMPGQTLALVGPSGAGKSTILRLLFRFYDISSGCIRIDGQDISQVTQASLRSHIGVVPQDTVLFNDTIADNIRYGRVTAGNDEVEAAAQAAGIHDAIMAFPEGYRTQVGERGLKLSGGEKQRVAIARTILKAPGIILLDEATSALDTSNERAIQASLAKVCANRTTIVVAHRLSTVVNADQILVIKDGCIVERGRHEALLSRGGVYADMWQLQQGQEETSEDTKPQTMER
Beta-2 adrenergic receptor (Homo sapiens), sequence (P07550 whole entry, looked up, the tested form may be a part): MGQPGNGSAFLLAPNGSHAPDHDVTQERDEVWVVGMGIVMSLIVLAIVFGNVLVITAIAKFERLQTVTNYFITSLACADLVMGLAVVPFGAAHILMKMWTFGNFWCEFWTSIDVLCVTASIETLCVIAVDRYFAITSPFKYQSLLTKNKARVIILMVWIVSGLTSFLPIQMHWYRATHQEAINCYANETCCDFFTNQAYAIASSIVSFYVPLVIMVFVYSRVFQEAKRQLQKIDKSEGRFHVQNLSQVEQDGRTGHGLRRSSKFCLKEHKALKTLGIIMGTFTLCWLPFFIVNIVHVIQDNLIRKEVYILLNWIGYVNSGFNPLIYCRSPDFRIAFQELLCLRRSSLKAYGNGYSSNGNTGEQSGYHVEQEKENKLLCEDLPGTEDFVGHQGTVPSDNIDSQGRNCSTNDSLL
Beta-adrenergic receptor kinase 1 (Homo sapiens), sequence (P25098 whole entry, looked up): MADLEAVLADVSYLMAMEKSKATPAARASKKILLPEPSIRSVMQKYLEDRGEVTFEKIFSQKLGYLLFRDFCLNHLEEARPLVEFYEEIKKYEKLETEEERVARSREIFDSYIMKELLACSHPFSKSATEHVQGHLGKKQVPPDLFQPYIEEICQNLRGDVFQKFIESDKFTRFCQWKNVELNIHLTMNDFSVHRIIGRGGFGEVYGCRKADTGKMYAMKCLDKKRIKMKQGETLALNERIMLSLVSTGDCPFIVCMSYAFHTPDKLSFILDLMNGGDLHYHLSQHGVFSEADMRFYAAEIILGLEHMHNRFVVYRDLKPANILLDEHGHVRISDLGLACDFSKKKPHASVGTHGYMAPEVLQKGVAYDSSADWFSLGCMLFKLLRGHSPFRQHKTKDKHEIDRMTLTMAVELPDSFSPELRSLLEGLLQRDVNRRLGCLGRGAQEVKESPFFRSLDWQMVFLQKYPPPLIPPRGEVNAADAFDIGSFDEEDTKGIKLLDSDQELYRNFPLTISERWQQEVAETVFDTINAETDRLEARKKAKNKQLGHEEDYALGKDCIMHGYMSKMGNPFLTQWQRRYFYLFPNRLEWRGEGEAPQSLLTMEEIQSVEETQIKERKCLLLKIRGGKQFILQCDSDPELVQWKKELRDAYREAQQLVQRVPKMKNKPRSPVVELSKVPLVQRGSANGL
AP-2 complex subunit beta (Homo sapiens), sequence (P63010 whole entry, looked up, the tested form may be a part, one chain of several): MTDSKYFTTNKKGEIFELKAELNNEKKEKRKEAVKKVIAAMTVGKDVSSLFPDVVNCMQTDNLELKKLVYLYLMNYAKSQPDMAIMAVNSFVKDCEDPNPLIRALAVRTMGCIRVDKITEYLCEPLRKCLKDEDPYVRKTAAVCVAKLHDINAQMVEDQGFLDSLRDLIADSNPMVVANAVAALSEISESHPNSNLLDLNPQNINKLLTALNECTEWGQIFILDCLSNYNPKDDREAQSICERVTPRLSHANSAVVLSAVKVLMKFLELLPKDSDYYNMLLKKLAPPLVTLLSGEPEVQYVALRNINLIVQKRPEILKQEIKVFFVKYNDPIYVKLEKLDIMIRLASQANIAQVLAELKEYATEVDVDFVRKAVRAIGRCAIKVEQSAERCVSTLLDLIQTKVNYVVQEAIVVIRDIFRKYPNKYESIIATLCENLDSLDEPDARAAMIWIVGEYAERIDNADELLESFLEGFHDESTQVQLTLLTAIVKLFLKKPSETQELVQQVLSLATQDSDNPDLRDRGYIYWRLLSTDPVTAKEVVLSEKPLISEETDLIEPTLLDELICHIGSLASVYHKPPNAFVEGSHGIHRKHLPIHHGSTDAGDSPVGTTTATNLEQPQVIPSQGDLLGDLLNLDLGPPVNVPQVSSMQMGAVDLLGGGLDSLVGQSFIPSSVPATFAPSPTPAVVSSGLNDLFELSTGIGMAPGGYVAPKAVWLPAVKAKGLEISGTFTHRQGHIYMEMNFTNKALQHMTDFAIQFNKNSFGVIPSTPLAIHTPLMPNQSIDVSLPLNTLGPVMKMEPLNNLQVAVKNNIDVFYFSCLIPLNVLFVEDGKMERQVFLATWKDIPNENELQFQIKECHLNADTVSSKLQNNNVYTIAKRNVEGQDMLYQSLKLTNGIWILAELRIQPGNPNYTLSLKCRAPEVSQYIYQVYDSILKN

SMILES | percent of DMSO control GFP [1] | GFP response vs DMSO [2] | percent response of DMSO control [3] | GFP response vs DMSO [4] | GFP response, % of DMSO [5] | double positive events [6] [%] | vesicle binding response [6] | inhibition [7] | superoxide response (% of plate) [8] | aptamer binding inhibition [9] | response [10] | inhibition [11] | response [12] | binding (% of control) [13] | efflux inhibition (fraction of control) [14] | inhibition [15] | differentiation response [16]
CN1[C@@H]2CC[C@H]1CC(OC(=O)C(CO)c1ccccc1)C2 (stereo partly drawn) | 99.6% (inactive) | 97.7% (inactive) | 103% (inactive) | 86.1% (inactive) | 98% (inactive) | 61.1 | 163% (inactive) | 8.29% (inactive) | 113% (inactive) | 25% (inactive) | -0.25% (inactive) | -4.27% (inactive) | 3.64% (inactive) | 101% (inactive) | -0.205 (inactive) | 7% (inactive) | -13.3% (inactive)
CC(NC(=O)OCc1ccccc1)C(=O)N1CC(O)CC1C(=O)O (stereo not drawn) | 103% (inactive) | 112% (inactive) | 90.1% (inactive) | 105% (inactive) | 103% (inactive) | 62.9 | 182% (inactive) | 6.4% (inactive) | 97.5% (inactive) | 3% (inactive) | 9.77% (inactive) | 31.1% (inactive) | -4.2% (inactive) | 99.5% (inactive) | 0.8 (active) | 4% (inactive) | 29.6% (inactive)
Cn1c([N+](=O)[O-])cnc1COC(N)=O | 92.8% (inactive) | 136% (inactive) | 103% (inactive) | 83.6% (inactive) | 88.9% (inactive) | 62.7 | 157% (inactive) | 8.4% (inactive) | 98.7% (inactive) | 4% (inactive) | 5.28% (inactive) | -5.93% (inactive) | -3.52% (inactive) | 105% (inactive) | -0.35 (inactive) | 11% (inactive) | -3.28% (inactive)
Cc1ccc(Cl)c(Nc2ccccc2C(=O)O)c1Cl | 98.9% (inactive) | 103% (inactive) | 94.4% (inactive) | 114% (inactive) | 98% (inactive) | 60.7 | 123% (inactive) | 2.29% (inactive) | 95.2% (inactive) | 2% (inactive) | -14.2% (inactive) | 1.34% (inactive) | 11.1% (inactive) | 103% (inactive) | -0.13 (inactive) | 2% (inactive) | -4.99% (inactive)
CCc1nc2ccccc2c(NC(=O)CN2CC(C)CC(C)C2)c1C (stereo not drawn) | 99% (inactive) | 105% (inactive) | 101% (inactive) | 90.7% (inactive) | 96.2% (inactive) | 63.1 | 179% (inactive) | -7.72% (inactive) | 105% (inactive) | -2% (inactive) | 0.46% (inactive) | -1.11% (inactive) | 9.89% (inactive) | 93.8% (inactive) | 0.11 (inactive) | 10% (inactive) | 0.24% (inactive)
COc1ccc(CC(=O)NCC2(c3ccc(OC)c(OC)c3)CCOCC2)cc1 | 103% (inactive) | 96.3% (inactive) | 104% (inactive) | 82.8% (inactive) | 89.7% (inactive) | 54 | 175% (inactive) | 5.03% (inactive) | 102% (inactive) | 8% (inactive) | -10.1% (inactive) | -7.91% (inactive) | 0.74% (inactive) | 99.3% (inactive) | -0.35 (inactive) | -23% (inactive) | -12% (inactive)
CC(C)(C)N1NC2(CCCCC2)NC1=S | 99.8% (inactive) | 113% (inactive) | 118% (inactive) | 80.9% (inactive) | 95.2% (inactive) | 53.1 | 193% (inactive) | -3.24% (inactive) | 125% (inactive) | -1% (inactive) | -12.5% (inactive) | -12.7% (inactive) | 0.59% (inactive) | 104% (inactive) | 0.27 (inactive) | 7% (inactive) | 1.64% (inactive)
COc1ccccc1CCn1cnc2c3cc(C)ccc3n(C)c2c1=O | 100% (inactive) | 106% (inactive) | 105% (inactive) | 108% (inactive) | 98.8% (inactive) | 56.6 | 138% (inactive) | -27.9% (inactive) | 94.8% (inactive) | -1% (inactive) | -8.23% (inactive) | 9.65% (inactive) | -3.34% (inactive) | 101% (inactive) | -0.31 (inactive) | -9% (inactive) | -14.8% (inactive)
CC(C)OC(=O)C1C(=O)CC(C)(O)C(C(=O)OC(C)C)C1c1cccc(O)c1 (stereo not drawn) | 105% (inactive) | 99.7% (inactive) | 105% (inactive) | 101% (inactive) | 114% (inactive) | 55.9 | 278% (inactive) | -18.5% (inactive) | 85.3% (inactive) | -5% (inactive) | 6.25% (inactive) | 29.4% (inactive) | -3.54% (inactive) | 99.8% (inactive) | -0.22 (inactive) | -13% (inactive) | -11.9% (inactive)
O=C(c1ccc(Cl)cc1)C1CCCN(Cc2ccc(Oc3ncccn3)cc2)C1 (stereo not drawn) | 108% (inactive) | 104% (inactive) | 106% (inactive) | 87.2% (inactive) | 96.5% (inactive) | 65.7 | 227% (inactive) | 24.4% (inactive) | 93.5% (inactive) | 2% (inactive) | -3.98% (inactive) | -1.25% (inactive) | 2.78% (inactive) | 106% (inactive) | -0.12 (inactive) | 21% (inactive) | -6.03% (inactive)
COc1ccc(NS(=O)(=O)c2ccc(N)cc2)nn1 | 97.3% (inactive) | 104% (inactive) | 92.9% (inactive) | 120% (inactive) | 102% (inactive) | 56.9 | 162% (inactive) | 5.03% (inactive) | 91.9% (inactive) | 6% (inactive) | -5.23% (inactive) | 4.72% (inactive) | 3.89% (inactive) | 102% (inactive) | -0.17 (inactive) | 2% (inactive) | -12% (inactive)
N/C(=N\OC(=O)CCCOc1ccc(Cl)cc1Cl)c1ccccn1 | 103% (inactive) | 110% (inactive) | 93.9% (inactive) | 107% (inactive) | 86.8% (inactive) | 59.3 | 11.6% (inactive) | 9.71% (inactive) | 106% (inactive) | 0% (inactive) | 2.49% (inactive) | -27.4% (inactive) | -2.42% (inactive) | 105% (inactive) | -0.12 (inactive) | 7% (inactive) | -5.68% (inactive)
CC[N+](C)(C)c1cccc(O)c1 | 103% (inactive) | 99.3% (inactive) | 112% (inactive) | 97.3% (inactive) | 102% (inactive) | 57.5 | 123% (inactive) | -0.45% (inactive) | 90.1% (inactive) | 56% (active) | -3.94% (inactive) | -0.12% (inactive) | -0.97% (inactive) | 103% (inactive) | -0.17 (inactive) | -7% (inactive) | 7.09% (inactive)
Cc1nnc(SCC2=C(C(=O)O)N3C(=O)[C@@H](NC(=O)Cn4cnnn4)[C@H]3SC2)s1 | 100% (inactive) | 104% (inactive) | 100% (inactive) | 114% (inactive) | 112% (inactive) | 61.6 | 282% (inactive) | 15.9% (inactive) | 98.1% (inactive) | -1% (inactive) | -26.4% (inactive) | 6.15% (inactive) | -5.74% (inactive) | 93.4% (inactive) | -0.13 (inactive) | 1% (inactive) | -7.94% (inactive)
CCOC(=O)c1oc2cc(O)cc(C)c2c(=O)c1-c1cscn1 | 100% (inactive) | 105% (inactive) | 91% (inactive) | 119% (inactive) | 102% (inactive) | 58.7 | 182% (inactive) | 3.67% (inactive) | 101% (inactive) | 4% (inactive) | -3.97% (inactive) | 24.6% (inactive) | -5.59% (inactive) | 101% (inactive) | -0.06 (inactive) | 3% (inactive) | 5.6% (inactive)
Nc1ccc(S(N)(=O)=O)cc1N | 98.1% (inactive) | 119% (inactive) | 99.2% (inactive) | 84.7% (inactive) | 91.7% (inactive) | 66.3 | 202% (inactive) | 3.55% (inactive) | 82.8% (inactive) | 3% (inactive) | 31.7% (inactive) | 7.24% (inactive) | 0.32% (inactive) | 103% (inactive) | -0.28 (inactive) | 14% (inactive) | 2.46% (inactive)
NC(N)=NC(N)=Nc1ccc2ccccc2c1 | 102% (inactive) | 97.4% (inactive) | 104% (inactive) | 85.4% (inactive) | 95.8% (inactive) | 58.7 | 183% (inactive) | 3.67% (inactive) | 106% (inactive) | 1% (inactive) | 18% (inactive) | 16% (inactive) | -3.32% (inactive) | 97.8% (inactive) | -0.21 (inactive) | -3% (inactive) | -0.8% (inactive)
Cc1nnc(NS(=O)(=O)c2ccc(N)cc2)s1 | 92.4% (inactive) | 126% (inactive) | 92.6% (inactive) | 83.6% (inactive) | 92.8% (inactive) | 61.7 | 123% (inactive) | 19.1% (inactive) | 102% (inactive) | 8% (inactive) | 2.41% (inactive) | 2.68% (inactive) | 0.26% (inactive) | 100% (inactive) | -0.24 (inactive) | 14% (inactive) | 0% (inactive)
Cc1ccc(CN2CCN(Cc3cn[nH]c3C3CCCCC3)CC2CCO)cc1 (stereo not drawn) | 102% (inactive) | 103% (inactive) | 97.7% (inactive) | 106% (inactive) | 122% (inactive) | 58.2 | 264% (inactive) | 21% (inactive) | 87.9% (inactive) | 0% (inactive) | -22.7% (inactive) | 7.73% (inactive) | -2.29% (inactive) | 103% (inactive) | 0.08 (inactive) | 8% (inactive) | -5.97% (inactive)
